In PMC9911399, “Two distinct binding modes provide the RNA-binding protein RbFox with extraordinary sequence specificity” one finds binding signal data, which are given here for 20 molecules.

Changes are numbered by the printed parent chain; changes in the protein carry UniProt numbers. The full ranking holds about 16,000 sequences; the median of “ka relative to ugcaugu” is about 0.0091, and the highest 2% start at about 0.032. The list comes from a sample in which the highest values are over-represented; it also holds similar and randomly drawn sequences.

First the molecules themselves.
T1: RBFOX1 RRM (Homo sapiens, UniProt Q9NWB1 109-208)
T1 sequence: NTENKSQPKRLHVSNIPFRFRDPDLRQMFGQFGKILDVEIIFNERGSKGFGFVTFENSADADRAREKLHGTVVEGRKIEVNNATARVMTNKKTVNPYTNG

B1: AGAAAUU (DNA:RNA)
RNA: GGGAGACCGGAAUUCAGAUUGUCCAGAAAUUUUAAAUCCCGUCGUAGCCACCA
DNA 1: CAATCTGAATTCCGGTCTCCC
DNA 2: TGGTGGCTACGACGGGATT
B2: UCAAUAA (DNA:RNA)
RNA: B1 RNA with A25U, G26C, A29U, U30A, U31A
DNA 1: CAATCTGAATTCCGGTCTCCC
DNA 2: TGGTGGCTACGACGGGATT
B3: ACAGCAG (DNA:RNA)
RNA: B1 RNA with G26C, A28G, A29C, U30A, U31G
DNA 1: CAATCTGAATTCCGGTCTCCC
DNA 2: TGGTGGCTACGACGGGATT
B4: CUCGUGG (DNA:RNA)
RNA: GGGAGACCGGAAUUCAGAUUGUCCCUCGUGGUUAAAUCCCGUCGUAGCCACCA
DNA 1: CAATCTGAATTCCGGTCTCCC
DNA 2: TGGTGGCTACGACGGGATT
B5: CGGCUAG (DNA:RNA)
RNA: B4 RNA with U26G, C27G, G28C, G30A
DNA 1: CAATCTGAATTCCGGTCTCCC
DNA 2: TGGTGGCTACGACGGGATT
B6: GGGCUAG (DNA:RNA)
RNA: B4 RNA with C25G, U26G, C27G, G28C, G30A
DNA 1: CAATCTGAATTCCGGTCTCCC
DNA 2: TGGTGGCTACGACGGGATT
B7: GGGGCGC (DNA:RNA)
RNA: B4 RNA with C25G, U26G, C27G, U29C, G31C
DNA 1: CAATCTGAATTCCGGTCTCCC
DNA 2: TGGTGGCTACGACGGGATT
B8: UGGGGCU (DNA:RNA)
RNA: B1 RNA with A25U, A27G, A28G, A29G, U30C
DNA 1: CAATCTGAATTCCGGTCTCCC
DNA 2: TGGTGGCTACGACGGGATT
B9: GGCUAGU (DNA:RNA)
RNA: B1 RNA with A25G, A27C, A28U, U30G
DNA 1: CAATCTGAATTCCGGTCTCCC
DNA 2: TGGTGGCTACGACGGGATT
B10: UGGGCUU (DNA:RNA)
RNA: B1 RNA with A25U, A27G, A28G, A29C
DNA 1: CAATCTGAATTCCGGTCTCCC
DNA 2: TGGTGGCTACGACGGGATT
B11: GGGCGCU (DNA:RNA)
RNA: B1 RNA with A25G, A27G, A28C, A29G, U30C
DNA 1: CAATCTGAATTCCGGTCTCCC
DNA 2: TGGTGGCTACGACGGGATT
B12: CGGGCGC (DNA:RNA)
RNA: B4 RNA with U26G, C27G, U29C, G31C
DNA 1: CAATCTGAATTCCGGTCTCCC
DNA 2: TGGTGGCTACGACGGGATT
B13: CUGGGCU (DNA:RNA)
RNA: B4 RNA with C27G, U29G, G30C, G31U
DNA 1: CAATCTGAATTCCGGTCTCCC
DNA 2: TGGTGGCTACGACGGGATT
B14: GGGGGGC (DNA:RNA)
RNA: B4 RNA with C25G, U26G, C27G, U29G, G31C
DNA 1: CAATCTGAATTCCGGTCTCCC
DNA 2: TGGTGGCTACGACGGGATT
B15: GUCGGGC (DNA:RNA)
RNA: B4 RNA with C25G, U29G, G31C
DNA 1: CAATCTGAATTCCGGTCTCCC
DNA 2: TGGTGGCTACGACGGGATT
B16: GGGCUUG (DNA:RNA)
RNA: B1 RNA with A25G, A27G, A28C, A29U, U31G
DNA 1: CAATCTGAATTCCGGTCTCCC
DNA 2: TGGTGGCTACGACGGGATT
B17: UAGUGAU (DNA:RNA)
RNA: B1 RNA with A25U, G26A, A27G, A28U, A29G, U30A
DNA 1: CAATCTGAATTCCGGTCTCCC
DNA 2: TGGTGGCTACGACGGGATT
B18: CACUUCG (DNA:RNA)
RNA: B4 RNA with U26A, G28U, G30C
DNA 1: CAATCTGAATTCCGGTCTCCC
DNA 2: TGGTGGCTACGACGGGATT
B19: GUCUGUU (DNA:RNA)
RNA: B1 RNA with A25G, G26U, A27C, A28U, A29G
DNA 1: CAATCTGAATTCCGGTCTCCC
DNA 2: TGGTGGCTACGACGGGATT
B20: GGGUUAG (DNA:RNA)
RNA: B4 RNA with C25G, U26G, C27G, G28U, G30A
DNA 1: CAATCTGAATTCCGGTCTCCC
DNA 2: TGGTGGCTACGACGGGATT

This experiment addresses T1, RBFOX1 RRM. Nature of the experiment: EMSA; HiTS-Eq, 1 nM pool, 10 min; buffer printed only for the single-RNA assays: 10 mM Tris pH 7.5, 150 mM NaCl, 3.4 mM EDTA, 0.001% NP-40, 30 C. As to conditions: tags: His6 N-terminal (pET28a); label: 5' 32P. The method, boiled down:
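Relative association constants, normalised to the cognate motif, were derived by comparing read counts of each RNA species with those of the control reaction. The RNA sequenced was the free fraction, separated by 8% native PAGE after a 10 min equilibration in 50 µL of 1 nM 5′-radiolabelled RNA (7 randomized nucleotides) with increasing concentrations of purified wild-type or mutant RbFox RRM.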
For orientation: In EMSA bound probe runs differently from free probe, usually more slowly.
On to B1, for which the binding signal was 0.00368 KA relative to UGCAUGU.

Consider B2, for which the binding signal is 0.00079 KA relative to UGCAUGU. For B3, the binding signal was 0.00511 KA relative to UGCAUGU. Take B4: the binding signal is 0.00654 KA relative to UGCAUGU. As for B5, the binding signal is 0.02 KA relative to UGCAUGU.

Consider B6, for which the binding signal is 0.0339 KA relative to UGCAUGU. As for B7, the binding signal was 0.0421 KA relative to UGCAUGU. Consider B8, for which the binding signal was 0.0267 KA relative to UGCAUGU. The figure for B9 is 0.0239 KA relative to UGCAUGU.

B10: the binding signal was 0.0356 KA relative to UGCAUGU. B11: the binding signal is 0.0216 KA relative to UGCAUGU.

In the case of B12, the binding signal is 0.0268 KA relative to UGCAUGU. For the molecule B13, the binding signal is 0.0227 KA relative to UGCAUGU. B14: the binding signal is 0.0272 KA relative to UGCAUGU. Consider B15, for which the binding signal was 0.0126 KA relative to UGCAUGU. On to B16, for which the binding signal is 0.0531 KA relative to UGCAUGU. Regarding B17, the binding signal is 0.00564 KA relative to UGCAUGU. For the molecule B18, the binding signal is 0.0103 KA relative to UGCAUGU. Take B19: the binding signal was 0.0246 KA relative to UGCAUGU. As for B20, the binding signal is 0.0153 KA relative to UGCAUGU.
